Laboratory results taken from PubChem BioAssay.
Activity calls are given as the source filed them.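 How the source made its calls: active means inhibition of the reporter signal at or above 50%; inactive means inhibition below 50%.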

Assay: TLR3 IRF3 reporter activation blockers – cell-based, poly I:C stimulus, luciferase, 10K MLSCN set, primary screen (AID 602277)
Conditions: HEK293-TLR3 RL24 IRF3 luciferase reporter, at 10 µM, active compounds read high

inhibition, inactive:
Cc1cc(=O)oc2c(CN3CCN(C)CC3)c(O)c(Cl)cc12 17.6%, C1CNCCNCCNCCN1 41.9%, CC(C(=O)O)c1ccc(-c2ccccc2)c(F)c1 (stereo unspecified) 42.9%, Cc1c(C)c2cc(Cl)c(O)c(CN3CCCCC3)c2oc1=O 6.59%, Cc1oc2nc(SCCCC(=O)NCCCO)nc(N)c2c1C 12.8%, CCN(CC)CCNC(=O)c1ccc(NC(C)=O)cc1 42.8%, CCCC(=O)N1c2ccccc2NC2=C(C(=O)CCC2)C1c1ccc(F)cc1 (stereo unspecified) 23.4%, COC(=O)CC1SC(=O)NC1=O (stereo unspecified) 8.22%, Cc1cc(OCC(=O)Nc2ccc3oc(-c4ccncc4)nc3c2)ccc1Cl -47.1%, CCn1cc(C(=O)O)c(=O)c2cc(F)c(N3CCNCC3)nc21 17.6%, COc1ccc(C(=O)Cn2c(N3CCCCC3)nc3c2c(=O)n(C)c(=O)n3C)cc1OC 12.6%, C=CCn1c(=S)[nH]c2nc3c(cc2c1=O)COC(C)(C)C3 -0.984%, c1ccc(-c2nnc(OCCN3CCOCC3)c3ccccc23)cc1 20.9%, C[C@@H]1CCC[C@H](C)N1NC(=O)c1ccc(Cl)c(S(N)(=O)=O)c1 20%, CCN(CC)CCN1C(=O)C(O)=C(C(=O)c2ccco2)C1c1ccccn1 (stereo unspecified) 18.9%, CCC1CCCCN1c1nc(-c2ccncc2)nc2ccccc12 (stereo unspecified) 30.3%
